SENP6 inh: blocks the human protease SENP6. Recombinant SENP6 catalytic domain, aminoluciferin luminescence. inhibition, % at 10 µM. 1.8% of 330,000 active. AID 2599;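 active means inhibition above about 50% at the single tested dose, limit read from the data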
SENP8 block-1: blocks human SENP8 cleavage of Nedd8 substrate; inhibition, % at 20 µM; Q96LD8; recombinant SENP8, Nedd8 substrate fluorescence; 0.64% of 360,000 active; AID 602440; in the data active means inhibition mostly above about 40%, no sharp cut-off; inactive means mostly below about 27%
SENP7 inh: inhibitors of human SENP7 protease; 1.5% of 330,000 active; recombinant SENP7, Z-RLRGG-aminoluciferin luminescence, 40 min; Q9BQF6; inhibition, % at 5 µM;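 active means inhibition above about 50% at the single test dose, limit read from the data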
Target sequence (Q9BQF6 706-1050 limits assumed): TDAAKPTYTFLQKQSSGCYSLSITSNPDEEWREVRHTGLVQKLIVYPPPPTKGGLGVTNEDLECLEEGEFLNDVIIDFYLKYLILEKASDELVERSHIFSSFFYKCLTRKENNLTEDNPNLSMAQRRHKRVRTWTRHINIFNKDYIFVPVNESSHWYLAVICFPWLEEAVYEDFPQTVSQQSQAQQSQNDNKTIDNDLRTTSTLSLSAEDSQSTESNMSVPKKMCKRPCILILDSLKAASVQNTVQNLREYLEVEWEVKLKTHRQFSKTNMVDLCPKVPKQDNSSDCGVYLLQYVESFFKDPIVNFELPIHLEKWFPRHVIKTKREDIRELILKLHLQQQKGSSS
C8 TRAIL sens: sensitizes caspase-8 expressing cells to TRAIL. NB7+C8 cells + TRAIL, ATPlite viability luminescence. inhibition (viability loss, TRAIL sensitization), % at 10 µM. 1% of 360,000 active. AID 624354;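 active means compounds causing at least 50% loss of cell viability in the single-dose screen, relative to plate controls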
SENP8 block-2: SENP8 protease inhibition; Q96LD8; purified SENP8, Z-RLRGG-aminoluciferin cleavage, luminescence; inhibition, % at 10 µM; 1.2% of 330,000 active; in the data active means inhibition above about 50%
PPC-1+TRAIL kill: compounds killing PPC-1 cancer cells with TRAIL present (potentiator screen, no TRAIL-free arm); AID 1443; cell killing (% activity), % at 4 µM or 5 µM; PPC-1 cells + TRAIL, ATPLite viability luminescence; 0.41% of 220,000 active;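 active means cell killing above 50% in the first pass at 4 µM, then a duplicate retest at 5 µM averaging 50% or more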
SENP8 confirm: human SENP8 inhibition, confirmed | shares compounds with SENP7 inh | Recombinant SENP8, Z-RLRGG-aminoluciferin luminescence, 60 min | inhibition, % at 12.5 µM | 40% of 6,200 active;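 active means mean inhibition across replicates above about 50%, limit read from the data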
SENP6 conf: human SENP6 inhibition, confirmed; shares compounds with SENP7 inh; recombinant SENP6, Z-RLRGG-aminoluciferin luminescence; inhibition, % at 12.5 µM; 58% of 6,200 active; AID 488915
SENP7 confirm: confirmation of human SENP7 protease inhibitors; shares compounds with SENP7 inh; recombinant SENP7, Z-RLRGG-aminoluciferin luminescence, 40 min; inhibition, % at 12.5 µM; 69% of 6,200 active; AID 488917
Casp3 SENP sel: caspase-3 inhibition (SENP selectivity assay) | 60% of 6,200 active | shares compounds with SENP7 inh | inhibition, % at 12.5 µM | purified caspase-3, Z-DEVD-aminoluciferin luminescence, 60 min;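 active means mean inhibition above about 50%, limit read from the data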
Target sequence (P42574 28-227 limits assumed): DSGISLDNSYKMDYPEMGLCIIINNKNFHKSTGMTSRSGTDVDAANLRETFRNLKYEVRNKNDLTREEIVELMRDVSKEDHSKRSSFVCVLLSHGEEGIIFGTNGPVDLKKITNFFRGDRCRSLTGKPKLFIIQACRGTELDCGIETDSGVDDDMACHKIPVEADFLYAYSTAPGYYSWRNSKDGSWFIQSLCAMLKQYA
SENP luc ctr: interferes with luciferase luminescence in SENP counter-screen; shares compounds with SENP7 inh; Pre-incubated SENP8/Z-RLRGG-aminoluciferin, luciferase luminescence interference; inhibition, % at 12.5 µM; 39% of 6,200 active; AID 488919;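 active means mean inhibition above about 50% when retested at one dose, limit read from the data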
Each line names hits and unclear results; the compound was inactive in the other large screens (follow-up assays come after a bar, where shown). Most compounds without a hit are left out; they make up all but 3% or so of the library.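 How the source made its calls, unless noted: active means mean inhibition above about 50% in the one-dose retest (limit read from the data); inactive means the rest.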

COc1ccccc1-c1noc2ncnc(Nc3cccc(C)c3C)c12	none (no result: PPC-1+TRAIL kill)
O=C(CN1C(=O)C2CC=CCC2C1=O)Nc1ccc(S(=O)(=O)Nc2nccs2)cc1 (centres undefined)	none
CC(C)=CC(=O)Nc1ccc2c(c1)OCO2	SENP6 inh 63, SENP8 block-2 50 | SENP8 confirm 59 | SENP6 conf 59 | SENP7 confirm 84 | Casp3 SENP sel 86 | SENP luc ctr 63
Oc1ccc(-c2csc(Nc3ccccn3)n2)c(O)c1	SENP6 inh 71 (no result: PPC-1+TRAIL kill) | SENP8 confirm 53 | SENP6 conf 68 | SENP7 confirm 89 | Casp3 SENP sel inactive | SENP luc ctr 82
CCCCCCOc1ccc(C(=O)O)cc1C#N	SENP6 inh 77, SENP8 block-2 61 | SENP8 confirm 61 | SENP6 conf 61 | SENP7 confirm 85 | Casp3 SENP sel 77 | SENP luc ctr 75
Cc1ccc(-n2nc3ccc(N)cc3n2)c(C)c1	SENP6 inh 78.2, SENP8 block-2 64.7 (no result: PPC-1+TRAIL kill) | SENP8 confirm inactive | SENP6 conf inactive | SENP7 confirm inactive | Casp3 SENP sel inactive | SENP luc ctr inactive
CCNC(=O)NC(=O)COC(=O)c1ccccc1SCC(=O)NC(=O)NCC	SENP6 inh 95.1, SENP7 inh 92.5, SENP8 block-2 93.4 | SENP8 confirm 96.0 | SENP6 conf 96.3 | SENP7 confirm 101.9 | Casp3 SENP sel 97.5 | SENP luc ctr 85.3
Nc1ccc(-c2nnc(-c3ccc(N)cc3)o2)cc1	none (no result: PPC-1+TRAIL kill)
Cc1cc(C)c(NC(=O)COC(=O)c2ccc([N+](=O)[O-])s2)c(C)c1	none
N/C(=N\OC(=O)c1cccs1)C1(c2ccc(Cl)cc2Cl)CC1	none
COCCN(CCOC)C(=O)c1ccc(SCc2ccc(C)cc2)c([N+](=O)[O-])c1	none
O=C(CCCN1C(=O)/C(=C/c2ccccc2Cl)SC1=S)NCCCN1CCOCC1	SENP6 inh 52 (no result: PPC-1+TRAIL kill) | SENP8 confirm 50 | SENP6 conf inactive | SENP7 confirm 65 | Casp3 SENP sel inactive | SENP luc ctr inactive
Cc1ccc(-c2nc3ccsc3c(=O)o2)cc1	SENP6 inh 55, SENP7 inh 52 | SENP8 confirm inactive | SENP6 conf inactive | SENP7 confirm 67 | Casp3 SENP sel inactive | SENP luc ctr 56
O=C(Nc1c[nH]c(=O)[nH]c1=O)c1cccc(F)c1	SENP8 block-2 62 (no result: PPC-1+TRAIL kill) | SENP8 confirm inactive | SENP6 conf inactive | SENP7 confirm inactive | Casp3 SENP sel inactive | SENP luc ctr inactive
Cc1csc(NC(=O)C2CCN(S(=O)(=O)c3cccs3)CC2)n1	none
O=C(COc1ccc2c(c1)CCC2)Nc1ccccn1	SENP6 inh 97, SENP7 inh 99, C8 TRAIL sens 84, SENP8 block-2 95 (no result: PPC-1+TRAIL kill) | SENP8 confirm 97 | SENP6 conf 98 | SENP7 confirm 101 | Casp3 SENP sel 97 | SENP luc ctr 96
COc1ccc(Cn2c(-c3ccco3)nc3oc4cc(OC)ccc4c(=O)c3c2=O)cc1	SENP6 inh 50 | SENP8 confirm inactive | SENP6 conf inactive | SENP7 confirm inactive | Casp3 SENP sel inactive | SENP luc ctr inactive
Cc1ccc(NC(=O)COC(=O)c2ccc([N+](=O)[O-])s2)c(C)c1	none
Cc1c(CC(=O)O)c(=O)oc2cc(OCc3ccc(Br)cc3)ccc12	none (no result: PPC-1+TRAIL kill)
O=c1c2ccccc2cnn1CCOc1cccc(Br)c1	SENP6 inh 73.9, SENP7 inh 58.5, SENP8 block-2 59.8 (no result: PPC-1+TRAIL kill) | SENP8 confirm 55.0 | SENP6 conf 67.9 | SENP7 confirm 86.3 | Casp3 SENP sel 58.0 | SENP luc ctr inactive
COc1cccc2sc(N(C)c3ccccc3)nc12	SENP7 inh 89, C8 TRAIL sens 60, SENP8 block-2 76 | SENP8 confirm inactive | SENP6 conf 83 | SENP7 confirm 96 | Casp3 SENP sel 78 | SENP luc ctr 83
c1ccc(Oc2cc(-n3cccn3)ncn2)cc1	SENP6 inh 54.2 | SENP8 confirm inactive | SENP6 conf inactive | SENP7 confirm 74.6 | Casp3 SENP sel 68.0 | SENP luc ctr inactive
C=CCNC(=O)c1cc(Cl)cc(Cl)c1	none
FC(F)Oc1ccc(NC(=S)N2CCc3ccccc32)cc1	SENP6 inh 50 | SENP8 confirm inactive | SENP6 conf inactive | SENP7 confirm inactive | Casp3 SENP sel inactive | SENP luc ctr inactive
Cc1cc(-c2ccc(C(C)C)c(S(=O)(=O)Nc3cc(C)on3)c2)on1	none (no result: PPC-1+TRAIL kill)
CCOC(=O)c1ccc(Nc2ncnc3c2cnn3C)cc1	none
C=CC[C@H]1C=C[C@@H](C(C(=O)OC)C(=O)OC)CN1C(C)=O	none (no result: SENP6 inh, SENP7 inh, SENP8 block-2, PPC-1+TRAIL kill)
CCN(Cc1ccccc1)S(=O)(=O)c1c(C)[nH]c(C)c1C(=O)N1CCCC1	none (no result: PPC-1+TRAIL kill)
CC(C)CN1C(=O)c2ccc(C(=O)Nc3ccccc3C(=O)O)cc2C1=O	SENP6 inh 87.2, SENP8 block-2 82.2 (no result: PPC-1+TRAIL kill) | SENP8 confirm 87.5 | SENP6 conf 87.8 | SENP7 confirm 98.1 | Casp3 SENP sel 88.1 | SENP luc ctr 88.9
Cc1ccc2c(c1)N(CCC(=O)NCCCN1CCCC1)C(=O)C(C)O2 (centres undefined)	none (no result: PPC-1+TRAIL kill)
Fc1cccc(/C=N/N=C/c2cccc(F)c2)c1	none
COc1ccc(CNc2nc3ccccc3n2C)c(O)c1	SENP6 inh 64.5, SENP7 inh 68.4 | SENP8 confirm 66.6 | SENP6 conf 64.9 | SENP7 confirm 90.3 | Casp3 SENP sel 73.1 | SENP luc ctr 71.4
Clc1ccc(-c2cn3c(n2)-c2ccccc2C3)cc1Cl	SENP6 inh 94, SENP7 inh 98, SENP8 block-2 93 | SENP8 confirm inactive | SENP6 conf 84 | SENP7 confirm 94 | Casp3 SENP sel 80 | SENP luc ctr inactive
Oc1nc(Nc2ccccc2)sc1/C=C1\C=Nc2ccccc21	SENP6 inh 64, SENP7 inh 51 | SENP8 confirm inactive | SENP6 conf inactive | SENP7 confirm 55 | Casp3 SENP sel inactive | SENP luc ctr inactive
CC(=O)N1CCn2c3c(c(=O)c4cc(C)ccc42)CCC31 (centres undefined)	SENP6 inh 55.0 | SENP8 confirm inactive | SENP6 conf inactive | SENP7 confirm inactive | Casp3 SENP sel inactive | SENP luc ctr inactive
